Exocytosis inh – LAMP-1 surface exposure blockers, TALL-104 cells – cell-based, flow cytometry, MLPCN library, primary screen; TALL-104 LAMP-1 surface exposure; cells stimulated with thapsigargin and PMA; inhibition, % at 10 µM; 360,000 compounds, 0.66% hits; AID 651702, 2012;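 active means inhibition above about 55%, limit read from the data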
PP1 inh – PP1-alpha phosphatase inhibitors, primary screen, counter-screen for PP5 inhibitor project, biochemical, fluorescence, OMFP substrate, single point. Serine/threonine-protein phosphatase PP1-alpha catalytic subunit (Homo sapiens), P62136. purified PP1alpha. inhibition, % at 6.7 µM. 320,000 compounds, 0.9% hits. AID 2235, 2010;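 active means inhibition above the mean inhibition of all tested compounds plus 3 SD, computed separately for each screening campaign, cut at about 15% in these data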
GRK2 aptamer HTS – compounds blocking aptamer binding on GRK2 – biochemical, human GRK2, bead flow cytometry, HTS, primary screen; FAM-aptamer displacement from GRK2; inhibition of aptamer binding, % at 10 µM; 330,000 compounds, 0.59% hits; AID 488847, 2010;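 active means inhibition of aptamer binding above 40%, roughly 3 SD of noise, on plates passing a quality check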;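 further: median bead fluorescence of bound FAM aptamer so fluorescent compounds give negative values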
Target sequence (P25098 whole entry, looked up): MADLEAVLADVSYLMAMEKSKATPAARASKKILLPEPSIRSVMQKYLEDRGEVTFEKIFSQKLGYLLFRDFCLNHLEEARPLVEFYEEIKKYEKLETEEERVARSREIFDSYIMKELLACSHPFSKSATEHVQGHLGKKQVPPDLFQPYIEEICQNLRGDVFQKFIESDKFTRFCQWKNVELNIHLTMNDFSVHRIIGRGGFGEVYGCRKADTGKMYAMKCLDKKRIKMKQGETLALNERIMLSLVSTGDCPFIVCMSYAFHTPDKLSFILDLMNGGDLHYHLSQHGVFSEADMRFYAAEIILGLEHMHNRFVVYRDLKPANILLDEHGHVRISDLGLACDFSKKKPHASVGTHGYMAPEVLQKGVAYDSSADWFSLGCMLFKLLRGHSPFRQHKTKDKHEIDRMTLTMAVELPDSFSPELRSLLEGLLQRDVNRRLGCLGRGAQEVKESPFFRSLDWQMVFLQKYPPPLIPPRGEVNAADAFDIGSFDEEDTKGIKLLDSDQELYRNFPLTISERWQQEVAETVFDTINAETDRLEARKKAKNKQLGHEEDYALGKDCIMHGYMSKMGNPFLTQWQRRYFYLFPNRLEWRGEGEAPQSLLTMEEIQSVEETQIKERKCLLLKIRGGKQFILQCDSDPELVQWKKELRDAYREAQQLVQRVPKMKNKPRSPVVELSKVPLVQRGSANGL
NadD inh – inhibitors of S. aureus NadD, primary screen, biochemical, colorimetric, uHTS; AID 602399, 2012; 360,000 compounds, 0.78% hits; purified NadD enzyme, colorimetric absorbance read-out; Nicotinate-nucleotide adenylyltransferase NadD (Staphylococcus aureus N315); inhibition, % at 20 µM; in the data active means inhibition above about 26%
B2AR ag – beta2AR agonists driving receptor internalization, primary screen, cell-based, FAP fluorogen, flow cytometry; Am2.2-beta2AR cells; response, % (test concentration not listed); 340,000 compounds, 0.43% hits; AID 504454, 2011;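 active means response above a set limit, near 3 SD of response in nonfluorescent compounds, cut at about 42% in these data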
Exocytosis CP01 – inhibitors of lytic granule exocytosis, confirmation, TALL-104 cells, flow cytometry, Cherry Pick01; AID 651954, 2012; LAMP-1 externalization; stimulated with PMA plus thapsigargin; shares compounds with Exocytosis inh; 1,500 compounds, 11% hits; inhibition, % at 10 µM; in the data active means inhibition above about 60%;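 further: 0% = stimulated vehicle wells and 100% = unstimulated wells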
An asterisk follows results filed as active; . = no result shown. Rows were chosen to be rich in hits. Some 2.9% of all compounds tested hit in one or more screens of this group.

SMILES	Exocytosis inh	PP1 inh	GRK2 aptamer HTS	NadD inh	B2AR ag	Exocytosis CP01
CN(c1ccccc1)S(=O)(=O)c1ccc2ccccc2c1	65*	11	2	-4	-4	-4
C/C=C/c1ccc(O)c(OC)c1	1	-7	0	4	0	.
Cc1cc(C)c2sc(N(CCCN(C)C)C(=O)c3ccc(S(=O)(=O)N4CCc5ccccc5C4)cc3)nc2c1	56*	8	0	11	51*	63*
CCOC(=O)C1(Cc2ccccc2)CCN(Cc2ccc(C)s2)CC1	64*	-1	3	-7	3	-4
COc1ccc(CCNC(=O)C2CC3Cn4c(nc5cc(Cl)c(Cl)cc54)C3N2C)cc1 (centres undefined)	83*	-2	1	2	-7	-13
Clc1ccccc1OCCCOc1cccc2cccnc12	88*	0	0	4	-3	-12
CN(Cc1ccccc1)C(=O)COC(=O)CCC(=O)c1ccc(Cl)cc1	-4	.	26	-7	-1	.
CCc1nc2ccc(C(=O)Nc3cc(-c4ccccc4)ccc3OC)cn2c1N(CCN(C)C)CC1CC1	60*	.	.	7	.	49
O=C(NCc1nc2ccccc2[nH]1)C1=C[C@H](c2ccccc2)C[C@H](OCc2ccc(CO)cc2)O1	14	2	2	11	-3	.
O=C(CC(O)(CC(=O)OCc1ccccc1)C(=O)OCc1ccccc1)OCc1ccccc1	4	.	.	-12	2	.
COc1ccc(C(=O)NC(C)c2ccncc2)cc1S(=O)(=O)N(C)Cc1ccccc1 (centres undefined)	-1	-1	0	2	0	.
CCOC(=O)C1=C(CCc2ccccc2)NC(=O)NC1c1cccc([N+](=O)[O-])c1 (centres undefined)	94*	3	1	4	-2	-14
COc1ccc(OC)c(S(=O)(=O)N2CCN(c3ncccn3)CC2)c1	-3	-4	0	-4	5	.
O=C(c1ccco1)N(CCCN1CCOCC1)c1nc(-c2ccc(F)cc2)cs1	11	-1	0	-1	12	.
O=C(CCCCCN1C(=O)c2ccccc2C1=O)Oc1ccc2c3c(c(=O)oc2c1)CCC3	12	-1	2	-1	-7	.
C/C=C/C(=O)N1CC2(CC(c3cccc(NC(=O)CC)c3)=NO2)C[C@H]1C(N)=O (some centres undefined)	29	-4	12	3	-8	.
O=S(=O)(c1ccc(Cl)cc1)N1CCN(C(=S)NCC2CCCO2)CC1 (centres undefined)	-1	5	1	-8	-3	.
CCOC(=O)C1(CCOc2ccccc2)CCN(Cc2ccc(OC)c(O)c2)CC1	71*	-5	10	-5	3	-12
O=c1ccc(-c2ccc([N+](=O)[O-])cc2)nn1-c1ccccc1	-2	1	5	-4	-20	.
COc1cc(Sc2ccc(C)cc2)c(OC)cc1N	94*	5	34	7	4	-12
CN(CC(=O)NCc1ccccc1F)S(=O)(=O)c1ccc(Cl)cc1	6	-1	0	-5	10	.
O=C1Nc2ccc(Br)cc2/C1=C/C(=O)c1ccccc1	73*	.	.	9	18	83*
CN(C)S(=O)(=O)c1cccc(NC(=O)c2ccccc2OCc2ccc(F)cc2)c1	102*	3	0	-5	-2	-10
COc1ccc(-c2cc(=Nc3c(C)n(C)n(-c4ccccc4)c3=O)c3ccccc3o2)cc1	-2	-7	0	8	12	.
CCOc1cccc(CN(CC)CC2CCCN(CCc3cccc(OC)c3)C2)c1O (centres undefined)	85*	-3	1	-8	7	-12
SMILES	Exocytosis inh	PP1 inh	GRK2 aptamer HTS	NadD inh	B2AR ag	Exocytosis CP01
O=C(Cc1ccc(Cl)cc1)Nc1ccc(N2CCCC2)cc1	3	-2	2	30	2	.
Oc1ccccc1N1CCN(c2ccc3ccccc3n2)CC1	66*	-1	0	0	-4	-14
CCOC(=O)c1c(NC(=O)c2ccn(CC)n2)sc2c1CCC2	80*	4	4	-3	0	-3
C=CCN1C(=O)C(CC(=O)Nc2ccc(OCCC)cc2)N(CCCN2CCN(Cc3ccccc3)CC2)C1=S (centres undefined)	58*	0	0	6	35	21
CC(NC(=O)CCC(=O)c1ccc(F)cc1)C1CC2CCC1C2 (centres undefined)	104*	-5	1	-6	-4	-3
CCN(Cc1ccc(O)cc1)CC1CCCN(CCc2cccc(F)c2)C1 (centres undefined)	67*	-1	0	-7	6	-13
CCOC(=O)c1ccc(N(C(=O)CNC(=O)c2ccco2)C(C(=O)NCC2CCCO2)c2ccc(OC)c(OC)c2)cc1 (centres undefined)	-8	-1	0	7	-10	.
CC(C)C[C@H]1CNC(=S)N1C[C@H]1CCCN1C[C@H](Cc1ccc(O)cc1)N1C[C@H](Cc2ccccc2)N(CC2CCCCCC2)C1=S	6	.	.	18	.	.
CN1CCN(CCCNC(=O)c2ccc(/C=C3\Sc4ccccc4N(Cc4ccccc4F)C3=O)cc2)CC1	66*	.	.	-3	88*	7
CCN1C(=O)N[C@@H](c2cccc(C(F)(F)F)c2)[C@@H](C(=O)OC)[C@H]1C	101*	1	2	-7	-6	-12
CCn1c2ccc(C)cc2c2nnc(SCCN3CCCCC3)nc21	97*	3	0	0	-6	-3
Cc1nc2c(c3c1[nH]c1ccccc13)C(O)CC(C)(C)C2 (centres undefined)	-1	-1	3	-2	-3	.
CCOC(=O)[C@]12CCC=C1N(CCC1=CCCCC1)C(=O)[C@H](CC(=O)NCCCCc1ccccc1)C2	7	.	.	5	.	.
CC(C)c1cc(CNC(=O)C2CCC(=O)N(CCc3ccc(Cl)cc3)C2)on1 (centres undefined)	-1	6	0	-2	3	.
Cc1cccc(-n2ccc(=O)c(C(=O)Nc3ccc(S(=O)(=O)Nc4nccs4)cc3)n2)c1	-2	0	2	17	0	.
O=C(NCc1ccccc1)C1Nc2ccc(OC(F)(F)F)cc2C2C=CCC12 (centres undefined)	3	6	0	3	-2	.
Cc1cccc(C(=O)NC(C(=O)Nc2ccc(S(=O)(=O)Nc3nccs3)cc2)C(C)C)c1 (centres undefined)	6	.	.	9	-2	.
COC(=O)C1=C(C)N(c2ccc(F)cc2)/C(=C/c2ccc(O)cc2)C1=O	-1	2	3	3	-21	.
C=CCOc1ccc(C(=O)c2ccccc2)c(OCC(=O)NC2(C#N)CCCC2)c1	61*	7	2	-9	-12	-13
